Screening data deposited in PubChem BioAssay by The Scripps Research Institute Molecular Screening Center.
PME-1 primary: PME-1 (human) inhibition. Q9Y570. inhibition, % at 5.9 µM. actives 0.53% (n = 320,000). recombinant PME-1, FP-Rh probe fluorescence polarization;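 active = inhibition above the campaign mean of all compounds plus 3 SD, cut at about 26% in these data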;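 note: competitive labeling of PME-1 active site by serine hydrolase directed probe; 0% = PME-1 with DMSO and 100% = wells lacking PME-1 enzyme; inhibitors block probe labeling so polarization falls and inhibition rises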
PAD4 inh: inhibitors of human PAD4 | inhibition, % at 6.36 µM | actives 0.41% (n = 330,000) | recombinant PAD4, RCA probe fluorescence polarization | AID 485272 | Q9UM07;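 active = percent inhibition above a cutoff equal to the mean of all tested compounds plus 3 SD, cut at about 15% in these data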;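 note: 0% = PAD4 with RCA probe and DMSO and 100% = probe without PAD4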
LYPLA1 inh: LYPLA1 (human) inhibition in PME1 counter-screen; actives 0.16% (n = 320,000); O75608; inhibition, % at 5.9 µM; AID 2174; recombinant LYPLA1, FP-Rh probe fluorescence polarization;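 active = inhibition above the mean of all tested compounds plus 3 SD, set per campaign, cut at about 14% in these data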;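 note: inhibitors block serine hydrolase probe labeling of LYPLA1 so polarization falls; 0% = enzyme with DMSO and 100% = wells lacking LYPLA1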
Target sequence (O75608 whole entry, looked up): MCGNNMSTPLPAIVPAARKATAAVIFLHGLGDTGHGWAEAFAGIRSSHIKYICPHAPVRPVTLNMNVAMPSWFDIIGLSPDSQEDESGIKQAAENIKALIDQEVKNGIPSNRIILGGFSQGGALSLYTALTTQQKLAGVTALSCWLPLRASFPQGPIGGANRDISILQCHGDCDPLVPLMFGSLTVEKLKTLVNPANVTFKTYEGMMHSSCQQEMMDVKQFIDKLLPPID
GSTO1 inh: GSTO1 inhibition, counter-screen for RBBP9 inhibitors | P78417 | recombinant GSTO1, activity-based probe fluorescence polarization | inhibition, % at 5.96 µM | actives 1.1% (n = 300,000) | AID 1974;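 active = inhibition above the campaign mean inhibition plus 3 SD, cut at about 35% in these data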;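 note: 0% = GSTO1-1 with DMSO and 100% = wells lacking GSTO1-1 enzyme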
Target sequence (P78417 whole entry, looked up): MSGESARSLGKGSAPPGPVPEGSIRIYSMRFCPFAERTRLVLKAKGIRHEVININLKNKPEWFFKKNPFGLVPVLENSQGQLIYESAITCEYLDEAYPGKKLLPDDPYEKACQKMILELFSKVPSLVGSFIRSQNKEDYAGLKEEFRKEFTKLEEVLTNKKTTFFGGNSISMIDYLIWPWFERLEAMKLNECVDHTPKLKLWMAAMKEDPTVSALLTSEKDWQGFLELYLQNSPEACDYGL
LYPLA2 counter: LYPLA2 (human) inhibition in PME1 counter-screen; O95372; recombinant LYPLA2, FP-Rh probe fluorescence polarization; inhibition, % at 5.9 µM; actives 0.38% (n = 320,000);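 active = inhibition above the screen-wide mean plus 3 SD, limit set per campaign, cut at about 26% in these data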;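 note: 0% = LYPLA2 with DMSO and 100% = wells lacking LYPLA2 enzyme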
Target sequence (O95372 whole entry, looked up): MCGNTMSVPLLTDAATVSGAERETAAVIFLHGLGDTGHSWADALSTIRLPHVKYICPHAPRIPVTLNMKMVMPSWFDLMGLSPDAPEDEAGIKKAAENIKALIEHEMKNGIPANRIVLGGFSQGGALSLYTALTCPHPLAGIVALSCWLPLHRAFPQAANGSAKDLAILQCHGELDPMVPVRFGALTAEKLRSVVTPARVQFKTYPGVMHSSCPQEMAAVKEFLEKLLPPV
Fam108B counter: Fam108B inhibition, counter-screen for RBBP9 inhibitors; recombinant Fam108B, FP-Rh probe fluorescence polarization; inhibition, % at 9.51 µM; actives 0.33% (n = 300,000); AID 1947;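 active = inhibition above the screen mean inhibition plus 3 SD, computed separately per campaign, cut at about 18% in these data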;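 note: inhibitors lower polarization as less probe binds the enzyme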
GSTO1 inh conf: confirmation of human GSTO1 inhibitors; shares compounds with GSTO1 inh; recombinant GSTO1, probe fluorescence polarization; inhibition, % at 5.96 µM; actives 54% (n = 2,400);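 active = inhibition above the primary screen's cutoff, its mean inhibition plus 3 SD, cut at about 35% in these data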;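 note: loss of polarization as inhibitors block binding of rhodamine sulfonate ester activity probe; 0% = GSTO1 with DMSO and 100% = wells lacking GSTO1 enzyme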
GSTO1 ABPP inh: inhibitors of recombinant human GSTO1 | gel ABPP SE-Rh probe fluorescence | AID 463110 | actives 30% (n = 130) | shares compounds with GSTO1 inh | inhibition, % at 1 µM;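 active = inhibition of the enzyme GSTO1 above about 75%, limit read from the data; inactive = inhibition below that limit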
An asterisk follows results filed as active; / = not tested or not shown. A selection: hits, their analogues and other compounds. The true share with any hit is near 1.8%.

SMILES	PME-1 primary	PAD4 inh	LYPLA1 inh	GSTO1 inh	LYPLA2 counter	Fam108B counter	GSTO1 inh conf	others
CCC(C)Nc1nc(N)c([N+](=O)[O-])c(Nc2ccccc2OC)n1 (stereo unspecified)	10.8	-2.4	-5.6	-10.5	-10.6	-3.6	/
O=C(O/N=C\c1ccc(N2CCCCC2)c([N+](=O)[O-])c1)c1cccc(Cl)c1	1.9	0.7	3.8	2.3	15.0	3.4	/
CCC(=O)Nc1nc(CC(=O)Nc2ccccc2OC)cs1	5.8	-6.5	-1.8	-3.4	-2.2	-1.2	/
Cc1ccccc1OCCCC(=O)Nc1ccc(S(=O)(=O)Nc2onc(C)c2C)cc1	-5.2	-1.9	-1.9	5.8	-8.3	1.7	/
CC(c1ccccc1)C1C(C#N)=C(N)OC2=C1C(=O)CC(C)(C)C2 (stereo unspecified)	2.8	-4.1	-0.7	-7.1	3.3	-2.3	/
COCCn1c(=O)[nH]c(=O)c2c1nc(-c1ccc(-c3ccc(Cl)cc3[N+](=O)[O-])o1)n2Cc1ccccc1	14.8	-6.6	1.8	59.6*	13.9	16.6	4.1
CC(NC(=O)c1cccs1)c1ccccc1 (stereo unspecified)	0.2	0.6	-2.3	63.3*	-4.4	-1.2	5.2
CC1=NN(c2ccccc2)C(=O)/C1=C\N(O)c1ccccc1	5.5	-11.4	-0.5	47.6*	-1.2	-5.8	40.6*
COc1ccc(N2CCN(CC(=O)c3ccccc3)CC2)cc1	4.7	-0.2	1.6	0.5	0.9	1.7	/
O=[N+]([O-])c1ccc2[nH]c(O)c(N=Nc3ccc(F)cc3)c2c1	-2.2	-1.2	-0.7	-1.4	1.7	-0.6	/
COC(=O)c1ccc(CC(=O)c2c(C)cc(O)cc2O)o1	1.3	-12.5	-7.0	43.2*	-8.9	1.3	11.7
Cn1cccc1C(=O)NNC(=O)COc1ccccc1Cl	2.6	6.2	-4.4	/	-6.8	/	/
CCc1ccc2c(CC(=O)NNC(=O)c3ccncc3)coc2c1	-2.0	-1.2	-2.1	/	4.5	/	/
O=[N+]([O-])c1ccccc1N(CC1CO1)S(=O)(=O)c1ccccc1 (stereo unspecified)	-1.1	-1.3	0.8	81.4*	-3.1	1.9	94.0*	GSTO1 ABPP inh=12.0
CN1CCc2cccc3c2C1Cc1ccc(O)c(O)c1-3 (stereo unspecified)	-5.4	-1.9	-6.7	93.1*	-0.4	0.4	9.4
C=CCNC(=O)/C(C#N)=C\c1cc(Cl)c(OCC)c(OC)c1	5.2	0.2	-2.8	0.8	0.3	-4.6	/
N#C/C(=C\c1ccc(-c2ccc([N+](=O)[O-])cc2)o1)C(=O)Nc1nc(-c2cccs2)cs1	0.6	-37.3	-13.4	-19.8	-7.5	0.2	/
COC(=O)Cc1c(C)nc(SCc2ccccc2)[nH]c1=O	-3.4	-1.5	-2.3	7.2	-4.2	0.7	/
CCCN(CC(=O)Nc1ccccc1C)C(=O)CCl	0.2	-1.5	-0.7	80.7*	4.6	1.8	91.7*	GSTO1 ABPP inh=4.0
O=C(COc1ccccc1)Nc1ccc(NC(=O)c2ccco2)cc1	-7.6	-3.9	-1.4	0.4	0.8	-1.2	/
CCOCC(=O)Nc1nnc(Cc2ccc(OC)cc2)s1	-5.2	0.1	-3.6	39.3*	5.4	4.9	29.3
Cc1ccc(N(C(=O)CCl)C(C(=O)NC2CCCCC2)c2cccnc2)cc1C (stereo unspecified)	-1.2	1.4	0.3	98.9*	-1.5	1.4	91.5*	GSTO1 ABPP inh=71.0
O=C1CCCc2c1sc1nc3n(c(=O)c21)CCCCC3	-1.1	0.1	-2.2	-2.5	-4.4	0.7	/
CCCC[n+]1ccn(C2=C([O-])c3ccccc3C(=O)/C2=N\S(=O)(=O)c2ccc(Cl)cc2)c1	1.1	-8.0	1.1	75.3*	8.0	5.2	70.7*
O=C(CCl)N(c1ccccc1)c1c[nH]c2ccccc12	1.7	3.2	-2.6	70.1*	-11.3	4.9	78.0*	GSTO1 ABPP inh=34.0
SMILES	PME-1 primary	PAD4 inh	LYPLA1 inh	GSTO1 inh	LYPLA2 counter	Fam108B counter	GSTO1 inh conf	others
CCCNC(=O)c1ccc2c(=O)n3c(-c4ccc(C)cc4)csc3nc2c1	-0.3	3.0	0.0	45.8*	-6.7	-0.2	28.0
CCc1ccc(NS(=O)(=O)c2ccc3c(c2)oc(=O)n3C)cc1	4.8	-4.0	-2.0	53.0*	-10.4	1.1	43.9*
CCOC(=O)c1c(C)n(-c2ccc(C)cc2)c2c(C(C(C)=O)C(=O)O)c(Br)c(O)c(O)c12 (stereo unspecified)	-1.2	-0.9	-1.2	64.3*	-2.6	14.7	8.1
CCCC(=O)N1CCN(c2ccc(NC(=O)c3ccc(OCC)c([N+](=O)[O-])c3)cc2)CC1	6.5	-0.3	1.5	-3.3	17.2	-0.4	/
Cc1nc(N2CCN(C(=O)c3ccco3)CC2)[nH]c(=O)c1C	1.7	-3.8	4.1	3.2	4.7	-3.5	/
Cc1cccc(N/N=C/c2ccc(O)c(O)c2O)c1	1.1	-0.1	-8.9	56.2*	-3.1	6.6	22.7
CCOC(=O)N1CCN(C(=O)Cc2ccc(Cl)cc2)CC1	-0.2	-0.6	-1.6	-2.9	2.4	5.0	/
COc1ccc(-c2c(C)nn3c(Cl)c(C)c(C)nc23)cc1	4.9	-7.8	1.7	18.0	-2.5	3.0	/
CCOC(=O)C1=C(C)N(c2ccccc2)C(=O)/C1=C\c1ccc(O)c(OC)c1	2.5	-6.7	-1.2	62.4*	-2.4	4.6	4.8
C/C(=C/c1oc2ccc(O)cc2c1[N+](=O)[O-])N(C)C	7.2	-1.9	-0.4	51.0*	0.9	2.1	9.1
Cc1ccccc1C(=O)NC(=S)Nc1ccc(Cc2ccncc2)cc1	2.4	-0.2	0.8	-1.3	9.8	-1.1	/
CC(C)CC(NS(=O)(=O)c1cccc(C(=O)O)c1)C(=O)O (stereo unspecified)	-2.7	3.3	3.7	50.6*	4.8	-4.7	3.4
O=C(O)c1cc(N/N=C/c2ccc(N3CCOCC3)s2)ccc1Cl	-2.9	-3.0	2.7	39.2*	4.7	15.9	18.0
Cc1nn(-c2ccccc2)c2c1C1(C(=O)N(C(C)C)c3ccccc31)C(C#N)=C(N)O2 (stereo unspecified)	4.2	-1.8	-0.5	40.1*	7.0	0.4	10.9
c1ccc(COCCC2CO2)cc1 (stereo unspecified)	-4.5	0.1	-1.4	61.1*	-5.7	-1.1	72.2*	GSTO1 ABPP inh=59.0
CC(C)C1Nc2ccc(S(N)(=O)=O)cc2C2C=CCC21 (stereo unspecified)	3.8	-13.0	-2.8	16.5	7.4	5.3	/
CC(C(=O)NCc1ccco1)n1ccc2cc(S(=O)(=O)N3CCCCC3)ccc21 (stereo unspecified)	8.1	-0.5	1.1	-1.7	3.0	0.4	/
COc1cc(CNCc2ccncc2)cc(Br)c1OCc1ccccc1F	-10.2	-4.3	-2.5	6.3	0.3	9.3	/
CCS(=O)(=O)CCSc1nc2ccccc2s1	-1.1	3.3	3.0	0.6	4.2	0.2	/
CCOc1ccc(/C(O)=C2/C(=O)C(=O)N(c3cc(C)on3)C2c2ccc(C(=O)OC)cc2)cc1 (stereo unspecified)	-2.8	-1.0	-0.1	44.4*	-5.2	4.3	0.1
